Experimental data published in PubChem BioAssay (NCATS).
Inconclusive results are not listed. The source made the active and inactive calls. The call rests on the fitted dose curve; in most records, active means well fitted inhibition curve with a large enough effect; inconclusive means small, poorly fitted or top-dose-only effect, or effect the other way; inactive means flat fitted curve, though single readings scatter.

test: qHTS for Inhibitors of Plasmodium falciparum (CP250) proliferation (AID 504320); conditions: P. falciparum CP250 in erythrocytes, SYBR Green DNA, 72 h; series mostly up to 6.7 µM; activity change, negative = inhibition: at the top concentration
Description: Plasmodium falciparum is a virulent malarial parasite that kills 1-2 million people worldwide each year. Malaria not only inflicts tremendous suffering and morbidity on the human population, but has dramatically influenced the course of civilization with profound sociological and economic implications (Shah, S. 2010). Transmitted by mosquitoes, the sporozoite form of the parasite enters the blood stream to infect hepatocytes, where they become merozoites that infect red blood cells (erythrocytes). Within erythrocytes, merozoites begin a […] cycle of growth and division, after which the parasite is released to infect new red blood cells. Gametocytes, which form within erythrocytes as well, circulate in the bloodstream and are ingested by the mosquito, thereby completing the life cycle (see CDC website). To profile malarial lines for differential chemical responses and to identify inhibitors of malarial growth, an assay that measures P. falciparum growth and replication within erythrocytes was employed. This assay uses a DNA binding fluorescent dye (SYBR Green) to detect parasite DNA following cell lysis. Because mature erythrocytes lack DNA, only Plasmodium-derived DNA is detected. The P. falciparum line cp250, derived from a malarial isolate from Cambodia, (Mu, J., et al. 2010) was added to the panel of lines, Dd2, HB3, 7G8 and GB4 in this study. Laboratory of Assay Development and Screening Technology [ADST] and NIH Chemical Genomics Center [NCGC] Boston University, Chemistry Department, Center for Chemical Methodology and Library Development [CMLD-BU] NIH National Institute of Allergy and Infectious Diseases [NIAID]
ADST Assay Protocol Summary: The 1536-well SYBR Green viability assay was based on the method of Bennett et al (2004) and described previously in 1536-well format (Yuan J., et al. 2009). For screening 3 ul culture medium was dispensed into 1536 well black clear bottom plates (Aurora Biotechnologies) using a Multidrop Combi (Thermo Fisher Scientific Inc.), 23 nL compounds in DMSO were added by a pin transfer (Cleveland, P.H. and Koutz, P.J, 2005) using a pin tool-based delivery system (Kalypsys), and 5 ul of erythrocytes infected with P. falciparum one of five lines (cp250, Dd2, HB3, 7G8 or GB4, 0.3% parasitemia, 2.5% hematocrit final concentration) were added. The plates were incubated at 37C in a humidified incubator in 5% CO2 for 72 h, and 2 ul lysis buffer (20 mM Tris HCl, 10 mM EDTA, 0.16% saponin, 1.6% triton X, 10X SYBR Green I (supplied as 10,000X final concentration by Invitrogen) was added to each well. The plates were mixed for 25 sec with gentle shaking and incubated overnight at room temperature in the dark. The following morning, fluorescence intensity at 485(14) nm excitation and 535(25) nm emission wavelengths was measured on an EnVision (Perkin Elmer) plate reader. Plate reads were normalized relative to the control inhibitor (0.29 uM artemisinin) and vehicle (DMSO) wells present on each plate and then corrected by an algorithm using vehicle-only control plates at the beginning and end of the compound plate stack. References Shah, S. (2010). The Fever: how malaria has ruled humankind for 500,000 years. New York, Sarah Crichton Books. CDC web site, http://www.cdc.gov/malaria/about/biology/index.html Mu, J., Myers, R.A., Jiang, H., Liu, S., Ricklefs, S., Waisberg, M., Chotivanich, K., Wilairatana, P., Krudsood, S., White, N.J., et Plasmodium falciparum genome-wide scans for positive selection, recombination hot spots and resistance to antimalarial drugs Nature Genetics 2010, 42, pp 268-271 Bennett TN, Paguio, M., Gligorijevic, B., Seudieu, C., Kosar, A. D., Davidson, E., and Roepe, P. D. Novel, rapid, and inexpensive cell-based quantification of antimalarial drug efficacy Antimicrobial Agents Chemother. 2004, 48(5): pp 1807-10 Yuan J, Johnson RL, Huang RL, Wichterman J, Jiang HY, Hayton K, Fidock DA, Wellems TE, Inglese J, Austin CP, Su XZ. […]

Activity change, negative = inhibition, inactive:
C=CC[C@]1(C(=O)OC)C=C[C@H](C)[C@@H](c2ccccc2)N1C(=O)C(F)(F)F 7.05%, COC(=O)CCCC1=CC2=CC(=O)C(C)(OC(=O)c3cccs3)C(=O)C2=CN1c1ccc(CO)cc1 (stereo not given) 4.68%, C[C@H]1Cc2c(COc3ccccc3)nc3c(c2CO1)CN(C(=O)Nc1cccc(C#N)c1)CC3 -0.127%, COC(=O)CCC(=O)OC1(C)C(=O)C2=CN(CC(C)C)C(c3ccc(OC)cc3)=CC2=C(Br)C1=O (stereo not given) 0.119%, COCC(=O)N1CCc2nc(-c3ccc(OC)cc3C)c3c(c2C1)CO[C@@H](c1ccccc1)C3 -0.621%, CCCCC1=CC2=CC(=O)C(C)(OC(=O)CC)C(=O)C2=CN1C1CCCCC1 (stereo not given) 3.33%, COC(=O)C1=C(C)N(Cc2ccccc2)C(=O)N[C@H]1c1cccs1 2.9%, COCCN1C(=O)N[C@@H](c2cccc(F)c2)C(C(C)=O)=C1C -3.58%, COC/C=C/C1=CC2=CC(=O)C(C)(OC(=O)c3cnc4ccccc4n3)C(=O)C2=CN1C1CCCCC1 (stereo not given) 2.64%, CCOC(=O)CN1C(=O)NC(c2cccc(C(F)(F)F)c2)C(C(C)=O)=C1C (stereo not given) 3.18%, COC(=O)CCC(=O)OC1(C)C(=O)C=C2C=C(C3CC3)N(CC(C)C)C=C2C1=O (stereo not given) -12.5%, CC#CCN1C(=O)N[C@@H](c2ccccc2)C(C(=O)OC)=C1C 3.23%, CCN1C(=O)N[C@@H](CCc2ccccc2)C(C(=O)OC)=C1C 5.77%, COC(=O)C1=C(C)N(Cc2ccccc2)C(=O)NC1c1ccco1 (stereo not given) 0.494%, C[C@H]1Cc2c(-c3ccccc3)nc3c(c2CO1)CN(C(=O)C1CCCCC1)CC3 -2.29%, CCN1C(=O)N[C@@H](c2ccco2)C(C(C)=O)=C1C 0.505%, CC#CCN1c2ccccc2[C@]23C[C@@H](C(=O)OC)N(C(=O)COCc4ccccc4)C2=NC(C(=O)OC)=C(C(=O)OC)[C@H]13 -2.01%, COC(=O)CCCC1=CC2=CC(=O)C(C)(OC(=O)c3cccs3)C(=O)C2=CN1Cc1ccc2c(c1)OCO2 (stereo not given) 0.0446%, CCN1C(=O)N[C@@H](c2cccc(F)c2)C(C(=O)OC)=C1C 3.24%, COC/C=C/C1=CC2=CC(=O)C(C)(OC(=O)c3cnc4ccccc4n3)C(=O)C2=CN1CCc1c[nH]c2ccccc12 (stereo not given) 4.29%, CC1(OC(=O)c2cnc3ccccc3n2)C(=O)C=C2C=C3CCCN3C=C2C1=O (stereo not given) 7.78%, C=C(C(C)=O)C(O)C=Cc1ccco1 (stereo not given) 6.01%, COc1ccc(-c2nc3c(c4c2C[C@H](c2ccccc2)OC4)CN(C(=O)NCCc2c[nH]c4ccccc24)CC3)c(C)c1 1.71%, Cc1ccc(S(=O)(=O)N[C@@H]2COC(=O)[C@@H](C)COC(=O)CC=C[C@H]2C)cc1 2.71%, CC1(OC(=O)CCc2ccccc2)C(=O)C=C2C=C(c3ccc(C#N)cc3)N(C3CCCCC3)C=C2C1=O (stereo not given) 0.556%, COC(=O)C1=C(C(=O)OC)[C@@H]2N(C)c3ccc(OC)cc3[C@@]23C[C@@H](C(=O)OC)N(C(=O)c2ccc(Br)cc2)C3=N1 1.17%, CCOC(=O)CN1C(=O)N[C@@H](c2ccc(Br)cc2)C(C(=O)OC)=C1C -3.85%, CC#CCN1c2ccccc2[C@]23C[C@@H](C(=O)OC)N=C2NC(C(=O)OC)=C(C(=O)OC)[C@H]13 1.77%, CCCCC1=CC2=CC(=O)C(C)(OC(=O)CC)C(=O)C2=CN1Cc1ccco1 (stereo not given) -0.123%, COC(=O)CCC(=O)OC1(C)C(=O)C2=CN(CC3CC3)C(c3ccc(OC)cc3)=CC2=C(Br)C1=O (stereo not given) -6.44%, COC/C=C/C1=CC2=CC(=O)C(C)(OC(=O)c3cnc4ccccc4n3)C(=O)C2=CN1c1ccccc1 (stereo not given) -0.779%, COC(=O)C1=C(C(=O)OC)[C@@H]2N(C)c3ccccc3[C@@]23C[C@@H](CO)N(C(=O)c2ccco2)C3=N1 -3.03%

Potency, inactive:
CCN1C(=O)N[C@@H](c2cccc(C(F)(F)F)c2)[C@@H](C(=O)OC)[C@H]1C, COC(=O)CCCC1=CC2=CC(=O)C(C)(OC(=O)c3cccs3)C(=O)C2=CN1CCCCO (stereo not given), CCCCC1=CC2=C(c3ccco3)C(=O)C(C)(OC(=O)c3ccc(OC)cc3)C(=O)C2=CN1CCCCO (stereo not given), COC(=O)CCCC1=CC2=CC(=O)C(C)(OC(=O)c3cccs3)C(=O)C2=CN1c1ccccc1 (stereo not given), C=CCN1c2ccccc2[C@]23C[C@@H](C(=O)OC)N(C(=O)CC(C)C)C2=NC(C(=O)OC)=C(C(=O)OC)[C@H]13, C=CC1=C2C=C(C3CC3)N(CCCCO)C=C2C(=O)C(C)(OC(=O)c2ccco2)C1=O (stereo not given), CC(=O)[C@@H]1[C@@H](C)N(Cc2ccccc2)C(=O)N[C@H]1c1cccc(C(F)(F)F)c1, COCCN1C(=O)N[C@@H](c2cccc(C(F)(F)F)c2)[C@@H](C(=O)OC)[C@H]1C
